Measurements from PubChem BioAssay (NCATS).
Inconclusive results are not listed. Entries that show only a call come without a potency. The source made the active and inactive calls. Unless noted, the call rests on the fitted dose curve.

Target: Protein phosphatase 1D (Homo sapiens) (UniProt O15297)
Experiment: Rhodamine-PBP qHTS Assay for Modulators of WT P53-Induced Phosphatase 1 (WIP1) (AID 1347425; active means well fitted curve in the direction sought with a large enough effect)
Conditions: recombinant WIP1, Rhodamine-PBP phosphate fluorescence, real-time; series mostly up to 57.5 µM
Summary of the method: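 Steps: enzyme with Rh-PBP sensor and compounds, room-temperature incubation of 1 hr, baseline read, addition of VEPPL-pS-QETFS (10 uM final), kinetic fluorescence reads at 525/598 nm. Activity equals final minus baseline signal.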

Chain of Protein phosphatase 1D (Homo sapiens) (O15297 whole entry, looked up): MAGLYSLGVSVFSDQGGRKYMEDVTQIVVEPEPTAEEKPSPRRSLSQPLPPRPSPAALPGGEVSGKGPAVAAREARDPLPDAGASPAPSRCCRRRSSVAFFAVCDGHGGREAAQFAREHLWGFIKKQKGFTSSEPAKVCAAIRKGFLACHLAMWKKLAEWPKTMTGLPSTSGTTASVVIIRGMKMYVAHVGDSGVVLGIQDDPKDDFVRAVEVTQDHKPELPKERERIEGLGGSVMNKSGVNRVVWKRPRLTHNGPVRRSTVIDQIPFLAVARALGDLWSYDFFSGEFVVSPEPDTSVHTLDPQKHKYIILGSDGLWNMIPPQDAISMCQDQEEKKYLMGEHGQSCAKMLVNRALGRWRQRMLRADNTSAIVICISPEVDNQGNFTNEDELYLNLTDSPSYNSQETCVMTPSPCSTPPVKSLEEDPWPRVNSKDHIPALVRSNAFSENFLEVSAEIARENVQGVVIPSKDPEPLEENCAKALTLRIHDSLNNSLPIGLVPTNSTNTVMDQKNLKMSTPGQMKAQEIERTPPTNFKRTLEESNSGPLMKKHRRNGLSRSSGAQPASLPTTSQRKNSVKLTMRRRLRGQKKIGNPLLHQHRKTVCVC

Structure (SMILES) | outcome
Clc1ccc(CSC(Cn2ccnc2)c2ccc(Cl)cc2Cl)cc1 (stereo unspecified) | inactive
CNC(=O)Oc1cccc2ccccc12 | inactive
CC#C[C@]1(O)CC[C@H]2[C@@H]3C[C@H](C)C4=CC(=O)CC[C@]4(C)[C@H]3CC[C@@]21C | inactive
O=C(N[C@@H]1N=C(c2ccccc2F)c2cccc3c2N(CC3)C1=O)c1cc2ccccc2[nH]1 | inactive
CCOC(=O)c1ncn2c1CN(C)C(=O)c1c(I)cccc1-2 | inactive
C[C@@H]1CN(C2CCC(C#N)(c3ccc(F)cc3)CC2)CC[C@]1(C(=O)O)c1ccccc1 (stereo partly specified) | inactive
Clc1ccc(CO/N=C(\Cn2ccnc2)c2ccc(Cl)cc2Cl)c(Cl)c1 | inactive
O=C(CCCN1CCC(n2c(=O)[nH]c3ccccc32)CC1)c1ccc(F)cc1 | inactive
Oc1ccc([C@H]2CNCc3c2ccc(O)c3O)cc1O | inactive
O=C(NC(=O)c1c(F)cccc1F)Nc1cc(Cl)c(OC(F)(F)C(F)C(F)(F)F)cc1Cl (stereo unspecified) | inactive
CCOP(=S)(OCC)O/N=C(\C#N)c1ccccc1 | inactive
C[C@]12CC[C@H]3[C@@H](CCC4=CC(=O)CC[C@@H]43)[C@@H]1CC[C@@H]2O | inactive
CC(Cc1ccccc1)NCCCCl (stereo unspecified) | inactive
C=CC[C@]1(O)CC[C@H]2[C@@H]3CCC4=CC(=O)CCC4=C3C=C[C@@]21C | inactive
Oc1ccc2[nH]cc(CCCCN3CC=C(c4ccccc4)CC3)c2c1 | inactive
O=C(N[C@H]1N=C(c2ccccc2F)c2cccc3c2N(CC3)C1=O)c1cc2ccccc2[nH]1 | inactive
O=C1CN2CCOC2(c2ccccc2Cl)c2cc(Cl)ccc2N1 (stereo unspecified) | inactive
CCCCCCCCCCCC[N+](C)(C)CCOc1ccccc1 | inactive
CC[C@]1(O)CC[C@H]2[C@@H]3CCC4=CCCC[C@@H]4[C@H]3CC[C@@]21C | inactive

Structure (SMILES) | outcome
CC1N=C(N)OC1c1ccccc1 (stereo unspecified) | inactive
CN1C(=O)[C@@H](NC(=O)c2cc3ccccc3[nH]2)N=C(c2ccccc2)c2ccccc21 | inactive
CC(C)C(Br)C(=O)NC(N)=O (stereo unspecified) | inactive
C[C@]12Cc3nonc3C[C@@H]1CC[C@@H]1[C@@H]2CC[C@@]2(C)[C@H]1CC[C@]2(C)O | inactive
CCOC(=O)c1cncn1C(C)c1ccccc1 (stereo unspecified) | inactive
Clc1ccc(C(OCCN2CCCCC2)c2ccccc2)cc1 (stereo unspecified) | inactive
COc1ccc2c3c1O[C@H]1[C@@H](O)C=C[C@H]4[C@@H](C2)N(C)CC[C@@]341 | inactive
c1ccc2c(c1)Sc1ccccc1N2CC1CN2CCC1CC2 (stereo unspecified) | inactive
CCC(=O)C(CCN(C)C)(c1ccccc1)c1ccccc1 | inactive
C=CCOC(Cn1ccnc1)c1ccc(Cl)cc1Cl (stereo unspecified) | inactive
C#C[C@]1(O)C=C[C@H]2[C@@H]3CCC4=CC(=O)CC[C@@H]4[C@H]3CC[C@@]21CC | inactive
CCC(=O)O[C@H]1CC[C@H]2[C@@H]3CCC4=CC(=O)CC[C@]4(C)[C@H]3CC[C@]12C | inactive
COc1ccc2c(C(=O)c3ccc(Cl)cc3)c(C)n(CC(=O)O)c2c1 | inactive
c1ccc2nc(N3CCNCC3)ccc2c1 | inactive
CC[C@H]1C[C@H]2[C@@H]3CCC4=CC(=O)CC[C@@H]4[C@H]3CC[C@]2(C)[C@H]1O | inactive
CN1C2CCC(C)(C)C1CC(OC(=O)C(O)(c1cccs1)c1cccs1)C2 (stereo unspecified) | inactive
CC(C(O)c1ccccc1)N(C)C/C=C/c1ccccc1 (stereo unspecified) | inactive
C[C@H](N)[C@H](O)c1ccc(O)c(O)c1 | inactive

System: not listed separately
Experiment: Primary qHTS for inhibitors of SARS-S pseudo-typed particle cell entry (AID 1479145); further: nearly all actives have a fitted effect of over 45% in size; further: potency means the concentration at half of the fitted maximal effect
Conditions: SARS-S pseudotyped particle cell entry, luciferase reporter; series mostly up to 57.1 µM

Structure (SMILES) | Potency
CNC(=O)Oc1cccc2ccccc12 | inactive
CC#C[C@]1(O)CC[C@H]2[C@@H]3C[C@H](C)C4=CC(=O)CC[C@]4(C)[C@H]3CC[C@@]21C | 20 µM (active)
Cc1ccc([N+](=O)[O-])[c]2c1[O][Hg]2 | 10 µM (active)
Oc1ccc([C@H]2CNCc3c2ccc(O)c3O)cc1O | inactive
O=C(N[C@H]1N=C(c2ccccc2F)c2cccc3c2N(CC3)C1=O)c1cc2ccccc2[nH]1 | inactive
CC[C@]1(O)CC[C@H]2[C@@H]3CCC4=CCCC[C@@H]4[C@H]3CC[C@@]21C | inactive
CCOC(=O)c1cncn1C(C)c1ccccc1 (stereo unspecified) | inactive
CCC(=O)O[C@H]1CC[C@H]2[C@@H]3CCC4=CC(=O)CC[C@]4(C)[C@H]3CC[C@]12C | inactive
C[C@H](N)[C@H](O)c1ccc(O)c(O)c1 | inactive
Oc1c(Cl)cc(Cl)c2cccnc12 | inactive

System: not listed separately
Experiment: Primary qHTS for Huh7 cytotoxicity: counterscreen for inhibitors of MERS-S pseudotyped particle cell entry (AID 1479147); further: potency means the concentration at half of the fitted maximal effect
Conditions: cell viability read-out; series mostly up to 57.1 µM

Structure (SMILES) | Potency
Clc1ccc(CSC(Cn2ccnc2)c2ccc(Cl)cc2Cl)cc1 (stereo unspecified) | inactive
CNC(=O)Oc1cccc2ccccc12 | inactive
CC#C[C@]1(O)CC[C@H]2[C@@H]3C[C@H](C)C4=CC(=O)CC[C@]4(C)[C@H]3CC[C@@]21C | inactive
Cc1ccc([N+](=O)[O-])[c]2c1[O][Hg]2 | 2.24 µM (active)
CCOC(=O)c1ncn2c1CN(C)C(=O)c1c(I)cccc1-2 | inactive
C[C@@H]1CN(C2CCC(C#N)(c3ccc(F)cc3)CC2)CC[C@]1(C(=O)O)c1ccccc1 (stereo partly specified) | inactive
Clc1ccc(CO/N=C(\Cn2ccnc2)c2ccc(Cl)cc2Cl)c(Cl)c1 | inactive
O=C(CCCN1CCC(n2c(=O)[nH]c3ccccc32)CC1)c1ccc(F)cc1 | inactive
Oc1ccc([C@H]2CNCc3c2ccc(O)c3O)cc1O | inactive
O=C(NC(=O)c1c(F)cccc1F)Nc1cc(Cl)c(OC(F)(F)C(F)C(F)(F)F)cc1Cl (stereo unspecified) | inactive
CC(Cc1ccccc1)NCCCCl (stereo unspecified) | inactive
C=CC[C@]1(O)CC[C@H]2[C@@H]3CCC4=CC(=O)CCC4=C3C=C[C@@]21C | inactive
O=C(N[C@H]1N=C(c2ccccc2F)c2cccc3c2N(CC3)C1=O)c1cc2ccccc2[nH]1 | inactive
O=C1CN2CCOC2(c2ccccc2Cl)c2cc(Cl)ccc2N1 (stereo unspecified) | inactive
CCCCCCCCCCCC[N+](C)(C)CCOc1ccccc1 | inactive
CC[C@]1(O)CC[C@H]2[C@@H]3CCC4=CCCC[C@@H]4[C@H]3CC[C@@]21C | inactive
CC(C)C(Br)C(=O)NC(N)=O (stereo unspecified) | inactive
C[C@]12Cc3nonc3C[C@@H]1CC[C@@H]1[C@@H]2CC[C@@]2(C)[C@H]1CC[C@]2(C)O | inactive
CCOC(=O)c1cncn1C(C)c1ccccc1 (stereo unspecified) | inactive
Clc1ccc(C(OCCN2CCCCC2)c2ccccc2)cc1 (stereo unspecified) | inactive
CCC(=O)C(CCN(C)C)(c1ccccc1)c1ccccc1 | inactive
C=CCOC(Cn1ccnc1)c1ccc(Cl)cc1Cl (stereo unspecified) | inactive
C#C[C@]1(O)C=C[C@H]2[C@@H]3CCC4=CC(=O)CC[C@@H]4[C@H]3CC[C@@]21CC | inactive
CCC(=O)O[C@H]1CC[C@H]2[C@@H]3CCC4=CC(=O)CC[C@]4(C)[C@H]3CC[C@]12C | inactive
Cc1nnc2n1-c1sc(CCc3ccc(CC(C)C)cc3)cc1C(c1ccccc1Cl)=NC2C (stereo unspecified) | inactive
CC[C@H]1C[C@H]2[C@@H]3CCC4=CC(=O)CC[C@@H]4[C@H]3CC[C@]2(C)[C@H]1O | inactive
CN1C2CCC(C)(C)C1CC(OC(=O)C(O)(c1cccs1)c1cccs1)C2 (stereo unspecified) | inactive
CC(C(O)c1ccccc1)N(C)C/C=C/c1ccccc1 (stereo unspecified) | inactive
C[C@H](N)[C@H](O)c1ccc(O)c(O)c1 | inactive
